A short description of experiment [1]: Nuclear factor erythroid 2-related factor 2/antioxidant responsive element (Nrf2/ARE) small molecule agonists: qHTS cell viability counter screen in human keratinocytes (AID 1919968; active means well fitted curve in the direction sought with a large enough effect in the repeat runs; an effect the other way counts as inactive or inconclusive; further: nearly all actives have a fitted effect of over 55% in size; further: potency means the concentration at half of the fitted maximal effect). An outline of the steps:
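KeratinoSens HaCaT cells, 1,500/well, preincubated 5 h, then exposed to compounds in DMSO for 23 h at 37 C/5% CO2. Viability read as CellTiter-Fluor fluorescence after 1 h, in the same wells as the ARE-luciferase read.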
For orientation: qHTS replaces the single test concentration by a dilution series.

Experiment [2] can be described thus: Nuclear factor erythroid 2-related factor 2/antioxidant responsive element (Nrf2/ARE) small molecule agonists: luciferase reporter gene qHTS assay in human keratinocytes (AID 1919969). Further: nearly all actives have a fitted effect of over 35% in size. Further: potency means the concentration at half of the fitted maximal effect. For orientation: Reporter assays use an easily measured gene product as a stand-in for the process of interest.
The target of experiment [3] is Gonadotropin-releasing hormone receptor (Homo sapiens) (UniProt P30968). Kind of experiment: Human gonadotropin-releasing hormone receptor (GnRHR) small molecule agonists, calcium flux assay in GnRHR-HEK293 cells (AID 1920063). Further: nearly all actives have a fitted effect of over 35% in size. An outline of the steps: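 HEK293 cells stably expressing human GnRHR were dye-loaded for 1 h at 37 C. Compound was added in agonist mode and fluorescence (Ex/Em 480/540) recorded kinetically for 3 min. Fifteen concentrations, triplicates.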

Experiment [4] has as its target KiSS-1 receptor (Homo sapiens) (UniProt Q969F8). Kind of experiment: Human kisspeptin (KISS1R) small molecule agonists, calcium flux assay in KISS1R-HEK293 cells (AID 1920064; active means well fitted curve in the direction sought with a large enough effect in the repeat runs; an effect the other way counts as inactive or inconclusive). An outline of the steps: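 HEK293 cells stably expressing human KISS1R were loaded with calcium dye for 1 h at 37 C, then given compound; fluorescence (Ex/Em 480/540) was read kinetically for 3 min. Fifteen concentrations, triplicate.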
A general note: Calcium assays in cells follow changes in intracellular calcium, usually with a dye or a luminescent sensor.

Experiment [5] can be described thus: G protein-coupled receptor (GPCR) small molecule agonists, calcium flux assay: HEK293 wild type cell line counter screen (AID 1920065). Summed up: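 Wild-type HEK293 cells plated 18 h, loaded with calcium dye 1 h at 37 C, then compounds added in agonist mode (ATP as positive control). Kinetic fluorescence Ex/Em 480/540 recorded 3 min at 1 sec intervals; 15 concentrations, triplicate.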

A short description of experiment [6]: p53 small molecule agonists, cell-based qHTS assay with human liver microsomes (AID 1963577).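 Further: p53 response element beta-lactamase reporter cells with liver microsomes plus NADPH.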 An outline of the steps: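 With metabolic activation: human liver microsomes (0.5 mg/mL final) plus NADPH (0.5 mg/mL final) added alongside compounds to p53RE-bla cells; 16 h 37 C exposure; beta-lactamase read by LiveBLAzer fluorescence.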
Experiment [7] is described as follows: p53 small molecule agonists, cell-based qHTS assay with rat liver microsomes (AID 1963578). Summed up:
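Metabolic activation by rat liver microsomes and NADPH, each 0.5 mg/mL final, added right after compounds to p53RE-bla reporter cells (4,000/well, plated 5 h earlier). 16 h at 37 C, then LiveBLAzer substrate for 2 h at room temperature in the dark; fluorescence read-out.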

A short description of experiment [8]: p53 small molecule agonists, cell-based qHTS assay with human liver microsomes: qHTS cell viability counter screen (AID 1963579). Further: nearly all actives have a fitted effect of over 45% in size. An outline of the steps:
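Metabolic activation used human liver microsomes and NADPH, both 0.5 mg/mL final, over 16 hours at 37 C on p53RE-bla cells (4,000/well). Cytotoxicity measured by CellTiter-Glo luminescence, 30 min at room temperature.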

Experiment [9] is described as follows: p53 small molecule agonists, cell-based qHTS assay with rat liver microsomes: qHTS cell viability counter screen (AID 1963580). Further: nearly all actives have a fitted effect of over 45% in size. An outline of the steps:
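Viability is assessed in parallel with the p53 reporter read: HCT-116 p53RE-bla cells receive compounds plus rat microsomes and NADPH (0.5 mg/mL final apiece), incubate 16 h at 37 C, and then CellTiter-Glo luminescence is recorded.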

Experiment [10] can be described thus: p53 small molecule agonists, cell-based qHTS assay: qHTS cell viability counter screen (AID 1963581). Further: nearly all actives have a fitted effect of over 45% in size. An outline of the steps: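 p53RE-bla HCT-116 cells, compounds added 5 h after plating and incubated 16 h at 37 C. Cytotoxicity measured in the same wells as intracellular ATP by CellTiter-Glo luminescence after 30 min at room temperature.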
Experiment [11] can be described thus: p53 small molecule agonists, cell-based qHTS assay (AID 1963582; active means well fitted activation curve with a large enough effect in the signal ratio in the repeat runs, not every such curve was filed as active; the % refers to the signal ratio). An outline of the steps:
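p53RE-bla reporter cells, compounds added in DMSO after 5 h plating, incubated 16 h at 37 C. Beta-lactamase read via 2 h room-temperature LiveBLAzer B/G FRET substrate, fluorescence intensity.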

In experiment [12] the target is 5-hydroxytryptamine receptor 2A (Homo sapiens) (UniProt P28223). Kind of experiment: 5-hydroxytryptamine receptor 2A (HTR2A) small molecule antagonists, cell-based qHTS assay (AID 1963586). Further: nearly all actives have a fitted effect of over 45% in size. An outline of the steps: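 Antagonist-mode intracellular calcium assay: DOI (4 nM) added after 5 min compound pre-incubation at room temperature to dye-loaded HTR2A-CHO cells. Fluorescence followed for 3 min, sampled every second.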

Experiment [13] has the same target. The experiment in a line: 5-hydroxytryptamine receptor 2A (HTR2A) small molecule agonists, cell-based qHTS assay (AID 1963587). Further: nearly all actives have a fitted effect of over 30% in size. Summed up:
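CHO cells stably expressing human HTR2A, plated 18 h, loaded with calcium dye 1 h at 37 C. Agonist mode: compounds added and intracellular calcium fluorescence recorded kinetically for 2 min at 1 sec intervals.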

Experiment [14] has as its target Muscarinic acetylcholine receptor M1 (Homo sapiens) (UniProt P11229). Kind of experiment: Cholinergic receptor muscarinic 1 (CHRM1) small molecule antagonists, cell-based qHTS assay (AID 1963588). Further: nearly all actives have a fitted effect of over 40% in size. Summed up:
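CHRM1-CHO calcium-flux assay, antagonist mode. Cells were seeded 18 h, dye-loaded 1 h at 37 C and given compound for 5 min at RT, then acetylcholine was added at 50nM. FDSS fluorescence was read 3 min; 15 concentrations, three runs.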

The target is the same in experiment [15]. The experiment in a line: Cholinergic receptor muscarinic 1 (CHRM1) small molecule agonists, cell-based qHTS assay (AID 1963589). Further: nearly all actives have a fitted effect of over 35% in size. An outline of the steps:
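CHO cells stably expressing human CHRM1 were loaded with calcium dye for 1 h at 37 C, then compound was added in agonist mode. Intracellular calcium fluorescence was followed kinetically at 1 s intervals. Fifteen concentrations were tested in three independent runs.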

The nature of experiment [16]: cAMP Responsive Elements (CRE) small molecule antagonists, cell-based qHTS assay (AID 1963591; active means well fitted inhibition curve with a large enough effect in the signal ratio in the repeat runs, not every such curve was filed as active; the % refers to the signal ratio). Summed up: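 CRE-bla HEK293T cells plated 18 h, then given compound plus NKH477 at 0.25 uM final for 3 h at 37C. Beta-lactamase reporter read with LiveBLAzer B/G FRET substrate after 2 h at room temperature.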
The target in experiment [17] is Beta-2 adrenergic receptor (Homo sapiens) (UniProt P07550). The experiment in a line: Adrenergic beta2 receptor (ADRB2) small molecule antagonists, cell-based qHTS assay (AID 1963592). Further: series mostly up to about 92 µM; nearly all actives have a fitted effect of over 50% in size. An outline of the steps: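 Cells (CHO, stable ADRB2 overexpression) incubated 18-20hr at 37C; compounds added from DMSO; agonist mix (1nM isoproterenol, 100uM IBMX, 25uM Ro-20-1724) added; 0.5hr RT; d2-cAMP and anti-cAMP-cryptate added; 1hr RT; 665/615 nm read.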

Experiment [18] has as its target D(2) dopamine receptor (Homo sapiens) (UniProt P14416). Kind of experiment: Dopamine D2 receptor (DRD2) small molecule agonists, cell-based qHTS assay (AID 1963594). Further: nearly all actives have a fitted effect of over 35% in size. Summed up: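 HEK293 cells stably expressing human DRD2, pre-treated with PDE inhibitor Ro20-1724 (0.1 mM final) and compound 10 min at room temperature, then stimulated with NKH477 (200nM […]) for 30 min. cAMP read by HTRF (665/620 nm).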

For experiment [19] the target is unchanged. Kind of experiment: Dopamine D2 receptor (DRD2) small molecule antagonists, cell-based qHTS assay (AID 1963595; active means well fitted inhibition curve with a large enough effect in the signal ratio in the repeat runs, with a control signal flat; the % refers to the signal ratio). An outline of the steps:
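HEK293 cells stably expressing DRD2 were preincubated with 0.1 mM Ro20-1724, then with compound for 10 min at room temperature. Cells were stimulated with 200 nM NKH477 plus 12 nM quinpirole for 30 min, and cAMP was read by HTRF.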

Experiment [20] in a line: cAMP Responsive Elements (CRE) small molecule agonists, cell-based qHTS assay (AID 1963590). Summed up: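 CRE-bla HEK 293T cells, 2,000/well in DMEM with 10% dialyzed FBS and 25 mM HEPES, pre-incubated 18 h at 37 C, then exposed to compound 3 h at 37 C. Beta-lactamase reporter read with LiveBLAzer B/G FRET substrate after 2 h at room temperature.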

A number with no mark means an inactive call. Records with an inconclusive call do not appear. The source made the active and inactive calls. Unless noted, the call rests on the fitted dose curve.

Sequence of KiSS-1 receptor (Homo sapiens) (Q969F8 whole entry, looked up): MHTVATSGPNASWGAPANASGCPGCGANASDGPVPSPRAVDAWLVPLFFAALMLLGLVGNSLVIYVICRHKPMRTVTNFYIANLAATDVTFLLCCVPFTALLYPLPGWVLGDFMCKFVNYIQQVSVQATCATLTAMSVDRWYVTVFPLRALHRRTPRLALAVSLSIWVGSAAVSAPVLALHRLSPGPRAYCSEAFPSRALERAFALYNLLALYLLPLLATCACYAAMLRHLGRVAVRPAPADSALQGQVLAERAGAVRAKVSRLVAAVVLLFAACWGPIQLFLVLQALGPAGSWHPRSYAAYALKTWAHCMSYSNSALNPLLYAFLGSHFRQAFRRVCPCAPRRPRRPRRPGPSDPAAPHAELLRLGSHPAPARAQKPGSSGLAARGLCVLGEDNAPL
Sequence of 5-hydroxytryptamine receptor 2A (Homo sapiens) (P28223 whole entry, looked up): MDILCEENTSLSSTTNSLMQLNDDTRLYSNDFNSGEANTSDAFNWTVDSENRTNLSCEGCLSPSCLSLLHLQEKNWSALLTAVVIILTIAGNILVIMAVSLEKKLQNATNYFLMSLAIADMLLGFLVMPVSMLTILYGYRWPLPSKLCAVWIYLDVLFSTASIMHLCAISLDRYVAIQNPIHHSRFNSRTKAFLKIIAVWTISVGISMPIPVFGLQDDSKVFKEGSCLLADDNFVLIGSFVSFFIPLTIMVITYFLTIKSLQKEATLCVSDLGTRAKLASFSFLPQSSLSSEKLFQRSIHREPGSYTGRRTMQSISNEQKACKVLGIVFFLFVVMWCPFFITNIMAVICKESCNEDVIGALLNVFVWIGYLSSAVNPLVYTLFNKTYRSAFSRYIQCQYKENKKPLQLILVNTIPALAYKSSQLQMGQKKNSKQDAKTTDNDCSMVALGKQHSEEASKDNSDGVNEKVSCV
Sequence of D(2) dopamine receptor (Homo sapiens) (P14416 whole entry, looked up): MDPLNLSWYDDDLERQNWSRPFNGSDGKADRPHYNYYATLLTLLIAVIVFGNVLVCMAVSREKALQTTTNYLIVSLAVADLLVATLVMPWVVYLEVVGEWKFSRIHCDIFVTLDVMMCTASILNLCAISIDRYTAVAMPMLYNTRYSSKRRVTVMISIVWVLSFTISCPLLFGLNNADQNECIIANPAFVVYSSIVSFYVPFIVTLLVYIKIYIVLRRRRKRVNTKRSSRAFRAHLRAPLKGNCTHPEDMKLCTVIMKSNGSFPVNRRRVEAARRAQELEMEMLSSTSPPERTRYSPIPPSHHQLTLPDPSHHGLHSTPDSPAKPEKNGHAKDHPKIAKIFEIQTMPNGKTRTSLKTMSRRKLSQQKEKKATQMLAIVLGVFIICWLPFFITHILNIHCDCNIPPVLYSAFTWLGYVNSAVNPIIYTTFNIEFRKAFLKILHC
Sequence of Beta-2 adrenergic receptor (Homo sapiens) (P07550 whole entry, looked up): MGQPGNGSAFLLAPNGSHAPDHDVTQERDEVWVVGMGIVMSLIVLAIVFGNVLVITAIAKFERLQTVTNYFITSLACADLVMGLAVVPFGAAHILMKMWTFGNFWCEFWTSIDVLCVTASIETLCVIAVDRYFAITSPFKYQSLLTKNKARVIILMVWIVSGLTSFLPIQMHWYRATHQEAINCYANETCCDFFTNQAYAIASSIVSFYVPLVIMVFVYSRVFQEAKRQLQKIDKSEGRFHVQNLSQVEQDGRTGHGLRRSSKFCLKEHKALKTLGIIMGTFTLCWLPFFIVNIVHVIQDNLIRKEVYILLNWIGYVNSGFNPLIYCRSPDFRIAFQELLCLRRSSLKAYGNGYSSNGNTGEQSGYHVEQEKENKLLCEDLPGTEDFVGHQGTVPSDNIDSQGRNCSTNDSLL
Sequence of Gonadotropin-releasing hormone receptor (Homo sapiens) (P30968 whole entry, looked up): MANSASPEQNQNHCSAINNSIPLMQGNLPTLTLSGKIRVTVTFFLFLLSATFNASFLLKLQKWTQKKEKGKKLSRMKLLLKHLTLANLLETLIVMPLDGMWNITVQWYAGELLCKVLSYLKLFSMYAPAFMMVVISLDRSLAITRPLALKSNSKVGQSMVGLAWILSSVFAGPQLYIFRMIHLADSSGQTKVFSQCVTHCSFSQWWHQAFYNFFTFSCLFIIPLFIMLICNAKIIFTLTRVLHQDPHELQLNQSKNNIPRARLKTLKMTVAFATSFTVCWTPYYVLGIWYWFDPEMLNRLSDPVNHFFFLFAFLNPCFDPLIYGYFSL
Sequence of Muscarinic acetylcholine receptor M1 (Homo sapiens) (P11229 whole entry, looked up): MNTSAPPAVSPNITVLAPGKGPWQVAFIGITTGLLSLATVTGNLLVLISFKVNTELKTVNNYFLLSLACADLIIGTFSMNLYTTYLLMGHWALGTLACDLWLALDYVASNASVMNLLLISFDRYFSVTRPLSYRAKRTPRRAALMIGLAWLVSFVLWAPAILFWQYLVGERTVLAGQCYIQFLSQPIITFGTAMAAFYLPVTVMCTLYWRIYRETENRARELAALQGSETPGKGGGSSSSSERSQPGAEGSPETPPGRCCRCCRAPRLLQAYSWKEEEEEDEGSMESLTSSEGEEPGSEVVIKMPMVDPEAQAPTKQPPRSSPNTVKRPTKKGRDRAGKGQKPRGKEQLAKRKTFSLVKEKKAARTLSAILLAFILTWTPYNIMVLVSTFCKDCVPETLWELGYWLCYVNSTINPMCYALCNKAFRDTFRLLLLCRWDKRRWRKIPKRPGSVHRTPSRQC

With `O=C(NCC1CN(c2ccc(N3CCOCC3=O)cc2)C(=O)O1)c1ccc(Cl)s1` (centres undefined), the Potency result in experiment [1], in experiment [2], in [3], in experiment [6], in experiment [7] and in [8] was “inactive” in each case. For the same compound, the Potency result in experiment [9], in experiment [10], in [11], in experiment [12], in experiment [13] and in [14] was “inactive” throughout. For the same compound, the Potency entry in [15], in experiment [16], in [17], in [18] and in experiment [19] was “inactive” in each case. Besides, the outcome in experiment [4] and in [5] was inactive.
In the case of `O=C(O)c1cc(Cl)cc([N+](=O)[O-])c1Cl`, the Potency result in [1], in experiment [2], in experiment [3], in experiment [6], in [7] and in experiment [8] was “inactive” each time. Besides, the Potency result in [9], in [10], in [11], in experiment [12], in [13] and in experiment [14] was “inactive” in each case. The Potency entry in experiment [15], in [16], in [17], in experiment [18] and in [19] was “inactive” each time. The outcome in experiment [4] and in [5] was inactive.
On to `O=C(Nc1ccc2c(O)c(N=Nc3ccc(N=Nc4ccc(S(=O)(=O)O)cc4)cc3)c(S(=O)(=O)O)cc2c1)c1ccccc1`, for which, in experiment [1], the Potency was 30.6 µM (active). The Potency entry in [2], in experiment [3], in experiment [6], in experiment [7], in experiment [8] and in experiment [9] was “inactive” each time. For the same compound, the Potency entry in experiment [10], in experiment [11], in experiment [12], in experiment [13], in experiment [14] and in experiment [15] was “inactive” in each case. For the same compound, the Potency entry in experiment [20], in experiment [17], in experiment [18] and in [19] was “inactive” each time. In addition, the result in experiment [4] and in experiment [5] was inactive.
With `CCNC(=O)C(C)OC(=O)Nc1ccccc1` (centres undefined), the Potency result in [1], in experiment [2], in experiment [3], in experiment [6], in experiment [7] and in [8] was “inactive” in each case. For the same compound, the Potency entry in experiment [9], in [10], in experiment [11], in experiment [12], in [13] and in [14] was “inactive” each time. Besides, the Potency entry in experiment [15], in experiment [20], in [16], in experiment [18] and in [19] was “inactive” throughout. Also, the outcome in experiment [4] and in [5] was inactive.
On to `CC/C=C\CC/C=C/C(OCC)OCC`, for which the Potency result in experiment [1], in [3], in [6], in experiment [7], in [8] and in experiment [9] was “inactive” each time. Besides, the Potency entry in [10], in experiment [11], in experiment [12], in experiment [13], in experiment [14] and in [15] was “inactive” throughout. Moreover, the Potency result in experiment [20], in experiment [17], in experiment [18] and in experiment [19] was “inactive” in each case. Moreover, the Potency in [2] is 61.1 µM (active). Moreover, the result in experiment [4] and in experiment [5] was inactive.
With `O=C(O)C(=O)Cc1c[nH]c2ccccc12`, the Potency result in experiment [1], in experiment [3], in [6], in [7], in experiment [8] and in [9] was “inactive” each time. Besides, the Potency result in [10], in [11], in [12], in [13], in [14] and in [15] was “inactive” in each case. In addition, the Potency entry in [20], in experiment [17], in experiment [18] and in [19] was “inactive” throughout. In [2], the Potency is 54.5 µM (active). Besides, the outcome in experiment [4] and in experiment [5] was inactive.
